# Values joined by “and” are separate entries in the source; they are usually repeats but may differ in a detail not shown here. Equal values may be shown once. Records with an inconclusive call do not appear. Entries that show only a call come without a potency. Active and inactive are the calls of the source. Unless noted, the call rests on the fitted dose curve; in most records, active means well fitted curve in the direction sought with a large enough effect in the repeat runs; inconclusive means weak or mixed curves; inactive means no such curve, though single readings can be large; an effect the other way counts as inactive or inconclusive.
# Columns and labels:
# [1] = qHTS assay for small molecule agonists of the p53 signaling pathway (AID 651631; calls by dose curve; further: nearly all actives have a fitted effect of over 15% in size; further: potency means the concentration at half of the fitted maximal effect)
# How it was run: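 HCT-116 cells carrying a beta-lactamase reporter under p53 response elements were dosed with compound for 16 h at 37 °C. LiveBLAzer B/G FRET substrate was then added for 2 h at room temperature, and fluorescence intensity was read to detect pathway agonism.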
# [2] = qHTS assay for small molecule disruptors of the mitochondrial membrane potential (AID 720635); further: potency means the concentration at half of the fitted maximal effect
# How it was run: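 HepG2 cells exposed to compound 1 hr at 37C, then Mito-MPS dye 30 min. Ratio read of aggregate (540/590 nm) versus monomer (490/535 nm) fluorescence.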
# [3] = target: Glucocorticoid receptor (Homo sapiens) (UniProt P04150); test: qHTS assay to identify small molecule antagonists of the glucocorticoid receptor (GR) signaling pathway (AID 720692; active means well fitted inhibition curve with a large enough effect in the signal ratio in the repeat runs, not every such curve was filed as active; the % refers to the signal ratio)
# Glucocorticoid receptor (Homo sapiens), sequence (P04150 whole entry, looked up): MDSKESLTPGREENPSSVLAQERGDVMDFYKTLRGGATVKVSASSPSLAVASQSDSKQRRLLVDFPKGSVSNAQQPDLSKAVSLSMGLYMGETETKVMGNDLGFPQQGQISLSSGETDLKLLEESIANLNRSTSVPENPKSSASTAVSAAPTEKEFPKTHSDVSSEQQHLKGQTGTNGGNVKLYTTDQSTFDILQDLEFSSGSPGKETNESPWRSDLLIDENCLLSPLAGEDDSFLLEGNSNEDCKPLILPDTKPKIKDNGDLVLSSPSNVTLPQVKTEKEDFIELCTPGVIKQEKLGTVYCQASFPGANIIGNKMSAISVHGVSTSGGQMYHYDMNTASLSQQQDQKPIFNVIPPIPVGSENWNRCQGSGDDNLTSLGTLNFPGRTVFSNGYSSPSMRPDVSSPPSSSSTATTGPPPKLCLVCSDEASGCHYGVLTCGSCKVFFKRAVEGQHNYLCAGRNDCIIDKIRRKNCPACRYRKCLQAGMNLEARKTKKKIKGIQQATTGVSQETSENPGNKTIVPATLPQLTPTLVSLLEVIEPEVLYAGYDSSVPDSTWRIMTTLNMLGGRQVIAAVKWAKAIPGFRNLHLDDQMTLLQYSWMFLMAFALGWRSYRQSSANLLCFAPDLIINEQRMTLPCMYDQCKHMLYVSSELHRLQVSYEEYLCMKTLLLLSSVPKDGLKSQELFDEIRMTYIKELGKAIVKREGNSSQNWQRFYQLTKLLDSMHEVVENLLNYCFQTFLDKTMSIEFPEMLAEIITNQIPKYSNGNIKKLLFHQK
# How it was run: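 Cells plated, rested 4 h at 37 C/5% CO2; compounds in DMSO pin-transferred; dexamethasone added to 5 nM final; 18 h at 37 C; B/G FRET substrate added, 2 h room temperature; fluorescence measured.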
# [4] = target: Androgen receptor (Homo sapiens) (UniProt P10275); test: qHTS assay to identify small molecule agonists of the androgen receptor (AR) signaling pathway (AID 743036; active means well fitted activation curve with a large enough effect in the signal ratio in the repeat runs, with a control signal flat, not every such curve was filed as active; the % refers to the signal ratio; further: potency means the concentration at half of the fitted maximal effect)
# Androgen receptor (Homo sapiens), sequence (P10275 whole entry, looked up): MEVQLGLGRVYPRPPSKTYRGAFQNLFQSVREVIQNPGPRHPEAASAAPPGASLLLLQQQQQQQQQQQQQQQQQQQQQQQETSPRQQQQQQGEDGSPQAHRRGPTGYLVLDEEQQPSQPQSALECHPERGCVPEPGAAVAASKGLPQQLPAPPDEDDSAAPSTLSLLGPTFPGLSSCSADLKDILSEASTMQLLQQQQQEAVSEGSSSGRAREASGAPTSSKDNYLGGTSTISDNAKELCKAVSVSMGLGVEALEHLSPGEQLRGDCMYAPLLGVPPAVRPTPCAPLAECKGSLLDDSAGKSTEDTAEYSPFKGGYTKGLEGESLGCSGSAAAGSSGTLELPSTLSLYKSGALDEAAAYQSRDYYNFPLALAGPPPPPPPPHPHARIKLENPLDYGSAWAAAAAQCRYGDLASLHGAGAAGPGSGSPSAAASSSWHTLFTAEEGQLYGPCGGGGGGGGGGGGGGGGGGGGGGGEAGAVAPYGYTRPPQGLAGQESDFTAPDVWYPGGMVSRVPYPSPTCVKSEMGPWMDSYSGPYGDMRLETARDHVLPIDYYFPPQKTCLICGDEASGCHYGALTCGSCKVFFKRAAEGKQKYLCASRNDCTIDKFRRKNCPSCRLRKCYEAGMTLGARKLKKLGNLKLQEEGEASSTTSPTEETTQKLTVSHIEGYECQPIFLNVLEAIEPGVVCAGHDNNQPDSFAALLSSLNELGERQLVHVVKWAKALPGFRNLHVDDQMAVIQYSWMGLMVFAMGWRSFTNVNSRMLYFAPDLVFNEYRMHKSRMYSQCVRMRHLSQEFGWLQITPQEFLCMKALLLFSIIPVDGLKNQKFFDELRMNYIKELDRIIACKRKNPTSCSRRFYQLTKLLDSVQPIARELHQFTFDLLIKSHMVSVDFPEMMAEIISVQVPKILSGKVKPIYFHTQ
# How it was run: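 AR-UAS-bla HEK293 cells, plated 4 h before dosing, were treated with compound for 16 h at 37C. beta-Lactamase reporter read after 2 h with LiveBLAzer B/G FRET substrate at room temperature.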
# [5] = target: Androgen receptor (Homo sapiens) (UniProt P10275); test: qHTS assay to identify small molecule agonists of the androgen receptor (AR) signaling pathway using the MDA cell line (AID 743040; further: nearly all actives have a fitted effect of over 20% in size; further: potency means the concentration at half of the fitted maximal effect)
# How it was run: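 MDA-kb2 breast carcinoma cells carrying MMTV-luciferase (responsive to AR and GR), plated 5 h then treated 16 h with compounds at 37C, 0% CO2. Read-out was ONE-Glo luminescence after 30 min at room temperature.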
# [6] = target: Androgen receptor (Homo sapiens) (UniProt P10275); test: qHTS assay to identify small molecule antagonists of the androgen receptor (AR) signaling pathway using the MDA cell line (AID 743042; further: nearly all actives have a fitted effect of over 55% in size; further: potency means the concentration at half of the fitted maximal effect)
# How it was run: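 MDA-kb2 breast carcinoma cells carrying MMTV-luciferase (AR/GR responsive) were co-treated with compounds and the agonist R1881 for 16 h at 37C. Inhibition read as ONE-Glo luminescence; CellTiter-Fluor fluorescence measured in parallel for cytotoxicity.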
# [7] = target: Nuclear receptor subfamily 1 group I member 2 (Homo sapiens) (UniProt O75469); test: Human pregnane X receptor (PXR) activation by small molecules, qHTS assay (AID 1346985); further: nearly all actives have a fitted effect of over 40% in size
# How it was run: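 DPX-2 cells (HepG2 co-transfected with a PXR response element and a CYP3A4-promoter luciferase construct) were seeded at 2,000 per well, rested 5 hr at 37C, then exposed to DMSO-dissolved compounds for 24 hr. Activation was read as luciferase luminescence.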
# [8] = target: Androgen receptor (Homo sapiens) (UniProt P10275); test: qHTS assay to identify small molecule antagonists of the androgen receptor (AR) signaling pathway (AID 743035; active means well fitted inhibition curve with a large enough effect in the signal ratio in the repeat runs, not every such curve was filed as active; the % refers to the signal ratio)
# How it was run: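 Antagonism is scored as loss of R1881-driven beta-lactamase reporter expression in HEK293 cells carrying the reporter under a UAS element, after 16 h co-treatment at 37C and a 2 h room-temperature FRET substrate read.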
# [9] = target: Acetylcholinesterase (Homo sapiens) (UniProt P22303); test: Acetylcholinesterase (AChE) small molecule antagonists: colormetric cell-based qHTS assay (AID 1347395; calls by dose curve; further: nearly all actives have a fitted effect of over 30% in size)
# Acetylcholinesterase (Homo sapiens), sequence (P22303 whole entry, looked up): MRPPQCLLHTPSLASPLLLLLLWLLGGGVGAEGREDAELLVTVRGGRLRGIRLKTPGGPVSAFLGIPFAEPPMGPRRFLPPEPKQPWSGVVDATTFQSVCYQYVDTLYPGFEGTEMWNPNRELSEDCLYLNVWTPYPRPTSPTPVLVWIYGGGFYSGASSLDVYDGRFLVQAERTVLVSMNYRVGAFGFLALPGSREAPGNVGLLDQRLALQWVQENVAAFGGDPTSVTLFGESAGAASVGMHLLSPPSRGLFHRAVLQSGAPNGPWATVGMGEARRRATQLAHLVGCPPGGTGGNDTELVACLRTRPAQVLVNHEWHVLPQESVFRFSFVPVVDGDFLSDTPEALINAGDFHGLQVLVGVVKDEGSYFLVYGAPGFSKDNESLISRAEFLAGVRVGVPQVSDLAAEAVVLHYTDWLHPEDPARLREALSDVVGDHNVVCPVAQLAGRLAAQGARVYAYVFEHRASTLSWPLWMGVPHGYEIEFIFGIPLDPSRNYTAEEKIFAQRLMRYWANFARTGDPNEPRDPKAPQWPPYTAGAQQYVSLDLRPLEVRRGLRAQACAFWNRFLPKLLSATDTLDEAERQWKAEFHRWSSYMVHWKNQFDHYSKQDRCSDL
# How it was run: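 SH-SY5Y cells attached overnight, exposed to compound 30 min at 37 C, then given DTNB/acetylthiocholine; after 90 min at 37 C, colorimetric thiocholine read gives cellular AChE activity.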
# [10] = target: Acetylcholinesterase (Homo sapiens) (UniProt P22303); test: Acetylcholinesterase (AChE) small molecule antagonists: enzyme-based qHTS assay (AID 1347397; calls by dose curve; further: nearly all actives have a fitted effect of over 55% in size); conditions: Potency: AChE enzyme activity inhibition; outcome: AChE enzyme activity inhibition
# How it was run: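 Recombinant human AChE (50 mU/mL) preincubated with compound 30 min at room temperature; acetylthiocholine plus DTNB then added, and thiocholine formation read colorimetrically after 10 min at room temperature. DMSO served as vehicle control.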
# [11] = target: Acetylcholinesterase (Homo sapiens) (UniProt P22303); test: Acetylcholinesterase (AChE) small molecule antagonists: fluorescence cell-based qHTS assay (AID 1347398; calls by dose curve; further: nearly all actives have a fitted effect of over 50% in size); conditions: Potency: AChE activity; outcome: AChE activity
# How it was run: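 SH-SY5Y cells (2000/well), attached overnight, incubated with compound 30 min at 37 C. Acetylthiocholine plus Thiolite Green then added for 40 min at room temperature. Thiocholine fluorescence (Ex/Em 490/520 nm) reports cellular AChE activity.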
# [12] = target: Acetylcholinesterase (Homo sapiens) (UniProt P22303); test: Acetylcholinesterase (AChE) small molecule antagonists: enzyme-based qHTS assay with human liver microsomes (AID 1347399; calls by dose curve; further: nearly all actives have a fitted effect of over 60% in size); conditions: Potency: qHTS inhibition; outcome: qHTS inhibition
# How it was run: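 Recombinant human AChE (50 mU/mL in the enzyme mix) and human liver microsomes (0.25 mg/mL final) were preincubated with compound and NADPH (0.25 mg/mL final) for 30 min at 37 C. Acetylthiocholine/DTNB was then added; thiocholine was read colorimetrically after 10 min at room temperature.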
smiles,measurement,setting,value
Clc1ccc2c(c1)C(c1ccccc1)=NCc1nncn1-2,Potency,[1],inactive
same,Potency,[2],inactive
same,Potency,[3],inactive
same,Potency,[4],inactive
same,Potency,[5],inactive
same,Potency,[6],inactive
same,Potency,[7],inactive
C[N+]1([O-])[C@@H]2CC[C@H]1CC(OC(=O)C(CO)c1ccccc1)C2 (some centres not stated),Potency,[3],inactive
same,Potency,[7],inactive
Cc1nnc2n1-c1ccc(Cl)cc1C(c1ccccc1Cl)=NC2,Potency,[1],inactive
same,Potency,[2],inactive
CC(=O)OCC(=O)[C@H]1CC[C@H]2[C@@H]3CC[C@H]4C[C@H](O)CC[C@]4(C)[C@H]3C(=O)C[C@]12C,Potency,[1],inactive
same,Potency,[3],inactive
same,Potency,[7],inactive
O=S(=O)(O)c1cc(O)ccc1O,Potency,[2],inactive
O=C1CCO1,Potency,[2],inactive
same,Potency,[8],inactive
same,Potency,[4],inactive
same,Potency,[5],inactive
same,Potency,[6],inactive
same,Potency,[7],inactive
CC(C)CCC(=O)O[C@H]1CC[C@H]2[C@@H]3CCC4=CC(=O)CC[C@]4(C)[C@H]3CC[C@]12C,Potency,[8],inactive
same,Potency,[4],0.0107 µM (active)
same,Potency,[5],0.0042 µM (active)
same,Potency,[6],inactive
same,Potency,[7],inactive
CN(C)CCCCCCN(C)C,Potency,[2],inactive
same,Potency,[3],inactive
CCC(=O)O[C@]1(c2ccccc2)CCN(C)C[C@H]1C,Potency,[1],inactive
same,Potency,[2],inactive
same,Potency,[8],inactive
same,Potency,[4],inactive
same,Potency,[5],inactive
same,Potency,[6],inactive
same,Potency,[7],inactive
c1ccccc1,Potency,[3],inactive
same,Potency,[9],inactive
same,Potency,[10],inactive
same,Potency,[11],inactive
same,Potency,[12],inactive
C[C@H]1CC[C@]2(NC1)O[C@H]1C[C@H]3[C@@H]4CC[C@H]5C[C@@H](O[C@@H]6O[C@H](CO)[C@H](O[C@@H]7O[C@H](CO)[C@@H](O)[C@H](O[C@@H]8OC[C@@H](O)[C@H](O)[C@H]8O)[C@H]7O[C@@H]7O[C@H](CO)[C@@H](O)[C@H](O)[C@H]7O)[C@H](O)[C@H]6O)CC[C@]5(C)[C@H]4CC[C@]3(C)[C@H]1[C@@H]2C,Potency,[2],1.97 µM (active)
same,Potency,[5],inactive
same,Potency,[6],5.96 µM (active)
same,Potency,[7],inactive
CC(C)(C)c1ccc(O)cc1,Potency,[2],55.8 µM (active) and 43.3 µM (active)
O=C(CCl)c1ccc(Oc2ccc(C(=O)CCl)cc2)cc1,Potency,[2],inactive
same,Potency,[7],inactive
CC1(C)S[C@@H]2[C@H](N)C(=O)N2[C@H]1C(=O)O,Potency,[1],inactive
same,Potency,[2],inactive
same,Potency,[3],inactive
same,Potency,[8],inactive
same,Potency,[4],inactive
same,Potency,[5],inactive
same,Potency,[6],inactive
O=[N+]([O-])c1cc(I)c(O)c(I)c1,Potency,[1],5.31 µM (active)
same,Potency,[2],13.3 µM (active)
same,Potency,[5],inactive
same,Potency,[6],inactive
CNc1ccc(C(=O)CC(O)CCC(C)C2OC(=O)CC(O)CC(=O)CC(O)CC(O)CC(O)CC(O)CC3(O)CC(O)C(C(=O)OC)C(CC(O[C@@H]4O[C@H](C)[C@@H](O)[C@H](N)[C@@H]4O)/C=C/C=C/C=C/C=C/C=C/C=C/C=C/C2C)O3)cc1 (some centres not stated),Potency,[2],16.8 µM (active)
same,Potency,[7],inactive
CN=C1CN(O)C(c2ccccc2)=c2cc(Cl)ccc2=N1,Potency,[1],inactive
same,Potency,[3],inactive
same,Potency,[7],inactive
c1csc(C2(N3CCCCC3)CCCCC2)c1,Potency,[1],inactive
same,Potency,[2],inactive
CN[C@H]1C[C@@H](N)[C@H](O)[C@@H](O[C@@H]2O[C@H](CO)[C@H](O)[C@@H]3OC4(O[C@H]23)O[C@H](C(N)CO)[C@H](O)[C@H](O)[C@H]4O)[C@@H]1O (some centres not stated),Potency,[1],inactive
same,Potency,[7],inactive
COC(COC(N)=O)C1=C(N2CC2)C(=O)C(C)=C(N2CC2)C1=O (configuration not stated),Potency,[2],inactive
same,Potency,[5],inactive
same,Potency,[6],1.33 µM (active)
same,Potency,[7],inactive
COc1ccc2c3c1O[C@H]1[C@@H](O)C=C[C@H]4[C@@H](C2)NCC[C@@]341,Potency,[1],inactive
same,Potency,[2],inactive
same,Potency,[3],inactive
same,Potency,[7],inactive
CCC1C(C)=NN=C(c2ccc(OC)c(OC)c2)c2cc(OC)c(OC)cc21 (configuration not stated),Potency,[1],inactive
CCCCCCCCCC(=O)O[C@H]1CC[C@H]2[C@@H]3CCC4=CC(=O)CC[C@]4(C)[C@H]3CC[C@]12C,Potency,[2],inactive
same,Potency,[7],inactive
C#CC(C)(O)CC (configuration not stated),Potency,[3],inactive
same,Potency,[7],inactive
CCCCCCC(=O)O[C@H]1CC[C@H]2[C@@H]3CC[C@H]4CC(=O)C=C(C)[C@]4(C)[C@H]3CC[C@]12C,Potency,[7],inactive
c1cc2c(c(NC3=NCCN3)c1)CCCC2,Potency,[1],inactive
same,Potency,[3],inactive
same,Potency,[8],inactive
same,Potency,[5],inactive
same,Potency,[6],inactive
same,Potency,[7],inactive
CCNC(C)Cc1cccc(C(F)(F)F)c1 (configuration not stated),Potency,[3],inactive
same,Potency,[7],inactive
OC(c1ccccc1)(c1ccccc1)C1CN2CCC1CC2 (configuration not stated),Potency,[8],inactive
same,Potency,[5],26.6 µM (active)
same,Potency,[6],inactive
same,Potency,[7],inactive
CCC1(C)CC(=O)NC(=O)C1,Potency,[1],inactive
same,Potency,[2],inactive
same,Potency,[3],inactive
C=CCN(C1=NCCN1)c1c(Cl)cccc1Cl,Potency,[1],inactive
same,Potency,[2],inactive
same,Potency,[3],inactive
same,Potency,[7],inactive
Oc1c(Cl)cc(Cl)cc1Cl,Potency,[2],17 µM (active) and 48.6 µM (active)
NC1=NC(=O)N2CC12 (configuration not stated),Potency,[2],inactive
